From PubChem BioAssay (EPA / NIEHS) come the findings set out here.

The source made the active and inactive calls. How the source made its calls: active means hit-call score of the fitted dose curve at least 0.9, where 1 is the maximum; inactive means score below 0.9.

For orientation: AC50 means the midpoint of the concentration-response curve, whichever way the signal moves.

Experiment [1] in a line: ATG_E_Box_CIS: Attagene CIS-FACTORIAL HepG2 Assay for human Enhancer Box (E-box) (AID 2282936). Conditions: HepG2 E-box cis-reporter transcription, actives raise or lower the signal. An outline of the steps: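 Measured 24 h post-dosing in HepG2 cells transfected with multiple cis-regulated reporter units, signal being reporter mRNA induction detected by fluorescent RT-PCR with capillary electrophoresis; gain or loss fitted against DMSO.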

A short description of experiment [2]: ATG_M_61_CIS: Attagene CIS-FACTORIAL HepG2 Assay for M61 Transcription Factor (Internal Marker) (AID 2282937). Conditions: HepG2 Attagene CIS-FACTORIAL M61 internal marker reporter; actives raise or lower the signal. In outline: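 HepG2 cells transiently transfected with multiplexed cis-promoter reporter units reporting endogenous transcription factor activity, measured 24 h after dosing. Reporter mRNA quantified by RT-PCR and capillary electrophoresis; bidirectional fit against DMSO baseline.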

A short description of experiment [3]: ATG_EGR_CIS: Attagene CIS-FACTORIAL HepG2 Assay for human Early Growth Response 1 (EGR1) (AID 2282938). The conditions noted are these: HepG2 Attagene CIS-FACTORIAL EGR reporter mRNA; actives raise or lower the signal. An outline of the steps:
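HepG2 cells transiently transfected with cis-element-driven multiplexed reporter units, dosed for 24 h. EGR1-element reporter mRNA quantified by RT-PCR, 6-FAM labelling, HpaI digestion and capillary electrophoresis; bidirectional fit versus DMSO.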

Experiment [4] in a line: ATG_M_19_CIS: Attagene CIS-FACTORIAL HepG2 Assay for M19 Transcription Factor (Internal Marker) (AID 2282939). The conditions noted are these: HepG2 Attagene CIS-FACTORIAL M19 internal marker reporter; actives raise or lower the signal. In outline: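 Readout: fluorescent reporter-transcript fragments by capillary electrophoresis after RT-PCR. Human HepG2 liver cells carried transfected MRTU constructs reporting endogenous transcription-factor activity; exposure 24 h. Gain or loss of signal fitted relative to DMSO.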

A short description of experiment [5]: ATG_ERE_CIS: Attagene CIS-FACTORIAL HepG2 Assay for Estrogen Response Element (ERE) (AID 2282940). Conditions: HepG2 ERE cis-reporter, Attagene RNA transcript; actives raise or lower the signal. An outline of the steps:
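Readout: reporter mRNA induction by RT-PCR, FAM-labelled primer extension, HpaI digestion and capillary electrophoresis, 24 h after dosing transfected HepG2 cells. Endogenous transcription factors act on cis-element-regulated reporters. Gain or loss fitted against DMSO.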

Experiment [6] is described as follows: ATG_Ets_CIS: Attagene CIS-FACTORIAL HepG2 Assay for human Erythroblast Transformation Specific (ETS) (AID 2282941). The conditions noted are these: HepG2 ETS cis-reporter transcription, actives raise or lower the signal. An outline of the steps: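 RT-PCR/capillary electrophoresis fluorescence read-out of reporter mRNA; HepG2 transient multi-reporter transfection; 24 h compound exposure; gain or loss of signal fitted bidirectionally relative to DMSO.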

The target in experiment [7] is Hepatocyte nuclear factor 3-beta (Homo sapiens) (UniProt Q9Y261). The experiment can be described thus: ATG_FoxA2_CIS: Attagene CIS-FACTORIAL HepG2 Assay for human Forkhead box A2 (FOXA2) (AID 2282942). The conditions noted are these: HepG2 cis-reporter transcription factor activity, 24 h; actives raise or lower the signal. An outline of the steps:
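HepG2 transiently transfected with a multiplexed cis-promoter reporter library read endogenous FOXA2 activity. After 24 h compound exposure, reporter mRNA was quantified by RT-PCR, HpaI digestion and capillary electrophoresis. Bidirectional fit against DMSO.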

A short description of experiment [8]: ATG_FoxO_CIS: Attagene CIS-FACTORIAL HepG2 Assay for human Forkhead box O (FoxO) (AID 2282943). Conditions: HepG2 Attagene cis-reporter, FoxO element, mRNA; actives raise or lower the signal. In outline:
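HepG2 cells transiently transfected with cis-promoter-driven multiple reporter transcription units; 24 h after chemical dosing, reporter mRNA quantified by RT-PCR, fluorescent primer extension, HpaI digestion and capillary electrophoresis. Bidirectional fitting versus DMSO baseline.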

The nature of experiment [9]: ATG_GATA_CIS: Attagene CIS-FACTORIAL HepG2 Assay for human GATA Binding Protein (AID 2282944). Conditions: HepG2 GATA cis-element reporter, Attagene multiplex mRNA; actives raise or lower the signal. An outline of the steps: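 Read-out: fluorescent reporter mRNA fragments resolved by capillary electrophoresis after RT-PCR. Human liver HepG2 cells carried transiently transfected cis-regulated reporter constructs; chemicals incubated 24 h; gain or loss of signal fitted relative to DMSO.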

The nature of experiment [10]: ATG_GLI_CIS: Attagene CIS-FACTORIAL HepG2 Assay for human Zinc Finger Protein GLI1 (AID 2282945). Conditions: HepG2, Attagene cis-factorial reporter mRNA, GLI element; actives raise or lower the signal. In outline:
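HepG2 cells transiently transfected with cis-promoter multiplexed reporter units report endogenous transcription factor activity. After 24 h chemical exposure, reporter mRNA was quantified by RT-PCR, 6-FAM labelling, HpaI digestion and capillary electrophoresis, with bidirectional fitting against DMSO.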

Experiment [11] addresses Bile acid receptor (Homo sapiens) (UniProt Q96RI1). The experiment in a line: ATG_IR1_CIS: Attagene CIS-FACTORIAL HepG2 Assay for human Nuclear Receptor Subfamily 1 Group H Member 4 (NR1H4), IR1 submotif (AID 2282946). Conditions: IR1 reporter transcription, actives raise or lower the signal. An outline of the steps: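 Readout: reporter transcript levels by RT-PCR with fluorescent capillary electrophoresis, from HepG2 cells transiently transfected with multiplexed cis-regulated reporters and dosed 24 h. Gain- or loss-of-signal fitted versus DMSO negative control.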

Experiment [12] is described as follows: ATG_ISRE_CIS: Attagene CIS-FACTORIAL HepG2 Assay for human Interferon Regulatory Factor 1 (IRF1) binding to an Interferon-Stimulated Response Element (ISRE) (AID 2282948). Conditions: HepG2 ISRE cis-reporter (Attagene), mRNA transcription readout; actives raise or lower the signal. In outline: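 Read-out: fluorescent RT-PCR products resolved by capillary electrophoresis, reporting endogenous transcription factor activity via ISRE-driven reporter mRNA in transfected HepG2 cells dosed for 24 h; gain or loss fitted relative to DMSO.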

The nature of experiment [13]: ATG_M_32_CIS: Attagene CIS-FACTORIAL HepG2 Assay for M32 Transcription Factor (Internal Marker) (AID 2282949).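 Further: background control marker of the multiplexed CIS panel rather than a real target.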 Conditions: HepG2 Attagene cis-factorial M32 reporter, mRNA; actives raise or lower the signal. In outline:
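Using DMSO as baseline, bidirectional curve fits were applied to reporter mRNA signals. These came from transiently transfected HepG2 cells exposed for 24 h, with RNA analysed by RT-PCR, FAM primer extension, HpaI digestion and CE.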

The nature of experiment [14]: ATG_M_06_CIS: Attagene CIS-FACTORIAL HepG2 Assay for M06 Transcription Factor (Internal Marker) (AID 2282950). Conditions: HepG2 Attagene CIS-FACTORIAL M06 internal marker reporter; actives raise or lower the signal. In outline: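 Terse: HepG2, transient MRTU transfection (FuGene 6), 24 h dosing; total RNA, oligo(dT) RT, PCR, FAM label, HpaI cut, capillary electrophoresis; bidirectional fit vs DMSO baseline; background-control endpoint.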

The target in experiment [15] is Hypoxia-inducible factor 1-alpha (Homo sapiens) (UniProt Q16665). The experiment can be described thus: ATG_HIF1a_CIS: Attagene CIS-FACTORIAL HepG2 Assay for human Hypoxia Inducible Factor 1 (HIF1A) (AID 2282951). The conditions noted are these: HepG2 Attagene cis-factorial HIF1a reporter transcription; actives raise or lower the signal. An outline of the steps: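 HepG2 cells transiently transfected with multiple cis-regulated reporter transcription units measure endogenous transcription factor activity. After 24 h exposure, reporter mRNA is quantified by RT-PCR with 6-FAM labelling, HpaI digestion and capillary electrophoresis. Bidirectional fitting against DMSO.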

The target of experiment [16] is Hepatocyte nuclear factor 6 (Homo sapiens) (UniProt Q9UBC0). The experiment can be described thus: ATG_HNF6_CIS: Attagene CIS-FACTORIAL HepG2 Assay for human Hepatocyte Nuclear Factor 6 (HNF6) (AID 2282952). The conditions noted are these: HepG2 Attagene cis-factorial HNF6 reporter transcription; actives raise or lower the signal. In outline: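 Twenty-four-hour chemical treatment of reporter-transfected HepG2 cells precedes RNA isolation, DNase-treated reverse transcription and PCR of reporter sequences. Labelled fragments are sized by capillary electrophoresis and fitted bidirectionally versus DMSO.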

Experiment [17] has as its target Heat shock factor protein 1 (Homo sapiens) (UniProt Q00613). The experiment in a line: ATG_HSE_CIS: Attagene CIS-FACTORIAL HepG2 Assay for human Heat Shock Transcription Factor 1 (HSE) (AID 2282953). Conditions: HepG2 HSE cis-reporter, Attagene RNA transcription; actives raise or lower the signal. In outline: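 Read-out: fluorescence of reporter-specific RT-PCR fragments separated by capillary electrophoresis. HepG2 carrying transfected cis-element reporter units; 24 h dosing; activity fitted in both directions relative to DMSO baseline.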

Experiment [18] in a line: ATG_MRE_CIS: Attagene CIS-FACTORIAL HepG2 Assay for human Metal Responsive Element (MRE) (AID 2282954). Conditions: HepG2 MRE cis-reporter transcription, Attagene multiplex; actives raise or lower the signal. An outline of the steps:
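Readout: capillary electrophoresis of 6-FAM-labelled, HpaI-digested RT-PCR reporter products. System: HepG2 cells carrying transient multiplexed cis reporters, dosed 24 h. Analysis: bidirectional fit, DMSO baseline.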

Experiment [19] in a line: ATG_PBREM_CIS: Attagene CIS-FACTORIAL HepG2 Assay for human Phenobarbital-responsive Enhancer Module (PBREM) (AID 2282955). The conditions noted are these: HepG2 PBREM cis-reporter, Attagene multiplexed transcription; actives raise or lower the signal. In outline: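 HepG2 cells transiently transfected with multiple cis-regulated reporter units measure endogenous transcription factor activity; 24 h compound exposure. Reporter mRNA quantified by RT-PCR, fluorescent labelling, HpaI digestion and capillary electrophoresis; bidirectional fit versus DMSO.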

The nature of experiment [20]: ATG_GRE_CIS: Attagene CIS-FACTORIAL HepG2 Assay for human Glucocorticoid Response Elements (GRE) (AID 2282947). The conditions noted are these: HepG2 GRE cis-reporter, Attagene multiplex mRNA; actives raise or lower the signal. In outline: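 HepG2, transient cis-reporter transfection, 24 h. Reporter mRNA: RT-PCR then CE, fluorescence. Fit both directions vs DMSO.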

Sequence of Hepatocyte nuclear factor 3-beta (Homo sapiens) (Q9Y261 whole entry, looked up): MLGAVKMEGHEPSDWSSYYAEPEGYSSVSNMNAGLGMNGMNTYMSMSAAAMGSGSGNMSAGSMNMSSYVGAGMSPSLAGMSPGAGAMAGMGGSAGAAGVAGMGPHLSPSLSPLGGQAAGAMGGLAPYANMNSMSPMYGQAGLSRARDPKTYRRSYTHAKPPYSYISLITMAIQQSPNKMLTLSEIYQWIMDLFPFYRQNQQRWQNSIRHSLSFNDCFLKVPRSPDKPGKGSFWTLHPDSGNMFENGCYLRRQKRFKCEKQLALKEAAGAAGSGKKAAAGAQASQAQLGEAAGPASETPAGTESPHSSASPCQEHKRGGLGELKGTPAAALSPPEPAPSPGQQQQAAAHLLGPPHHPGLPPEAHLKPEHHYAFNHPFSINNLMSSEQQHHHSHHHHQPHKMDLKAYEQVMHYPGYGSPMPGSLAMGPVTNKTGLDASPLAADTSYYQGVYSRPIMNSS
Sequence of Hepatocyte nuclear factor 6 (Homo sapiens) (Q9UBC0 whole entry, looked up, the tested form may be a part): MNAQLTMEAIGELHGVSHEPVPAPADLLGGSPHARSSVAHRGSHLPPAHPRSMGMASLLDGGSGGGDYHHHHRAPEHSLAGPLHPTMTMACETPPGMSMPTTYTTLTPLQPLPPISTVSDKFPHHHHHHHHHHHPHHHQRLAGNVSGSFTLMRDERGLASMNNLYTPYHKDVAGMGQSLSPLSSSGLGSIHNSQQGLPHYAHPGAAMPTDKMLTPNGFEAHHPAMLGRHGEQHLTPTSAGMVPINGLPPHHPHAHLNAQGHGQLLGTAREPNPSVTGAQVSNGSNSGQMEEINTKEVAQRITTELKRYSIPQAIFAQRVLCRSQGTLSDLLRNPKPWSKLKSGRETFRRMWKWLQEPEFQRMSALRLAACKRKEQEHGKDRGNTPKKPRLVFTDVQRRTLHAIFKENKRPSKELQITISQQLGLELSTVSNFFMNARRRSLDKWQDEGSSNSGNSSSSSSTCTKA
Sequence of Hypoxia-inducible factor 1-alpha (Homo sapiens) (Q16665 whole entry, looked up): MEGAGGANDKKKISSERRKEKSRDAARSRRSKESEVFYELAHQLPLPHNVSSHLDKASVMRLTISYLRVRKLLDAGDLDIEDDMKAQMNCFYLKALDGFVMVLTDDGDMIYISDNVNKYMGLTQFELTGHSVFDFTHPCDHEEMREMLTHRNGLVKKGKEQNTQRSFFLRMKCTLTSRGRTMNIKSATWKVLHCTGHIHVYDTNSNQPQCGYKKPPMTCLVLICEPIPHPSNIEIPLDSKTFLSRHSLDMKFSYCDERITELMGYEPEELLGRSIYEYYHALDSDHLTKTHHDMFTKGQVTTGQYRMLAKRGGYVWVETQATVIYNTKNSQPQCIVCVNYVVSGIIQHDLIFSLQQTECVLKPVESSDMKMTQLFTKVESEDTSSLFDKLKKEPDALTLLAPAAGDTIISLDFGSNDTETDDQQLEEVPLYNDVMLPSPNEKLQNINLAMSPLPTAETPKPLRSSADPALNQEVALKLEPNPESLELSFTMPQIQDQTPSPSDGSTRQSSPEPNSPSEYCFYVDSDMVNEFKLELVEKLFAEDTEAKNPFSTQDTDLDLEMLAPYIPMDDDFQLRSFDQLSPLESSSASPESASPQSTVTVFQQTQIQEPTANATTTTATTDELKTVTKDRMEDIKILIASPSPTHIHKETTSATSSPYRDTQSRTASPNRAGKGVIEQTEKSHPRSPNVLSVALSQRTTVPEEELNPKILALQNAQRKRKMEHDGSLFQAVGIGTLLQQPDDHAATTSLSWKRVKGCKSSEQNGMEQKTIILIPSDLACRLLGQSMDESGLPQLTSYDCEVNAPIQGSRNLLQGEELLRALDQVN
Sequence of Heat shock factor protein 1 (Homo sapiens) (Q00613 whole entry, looked up, the tested form may be a part): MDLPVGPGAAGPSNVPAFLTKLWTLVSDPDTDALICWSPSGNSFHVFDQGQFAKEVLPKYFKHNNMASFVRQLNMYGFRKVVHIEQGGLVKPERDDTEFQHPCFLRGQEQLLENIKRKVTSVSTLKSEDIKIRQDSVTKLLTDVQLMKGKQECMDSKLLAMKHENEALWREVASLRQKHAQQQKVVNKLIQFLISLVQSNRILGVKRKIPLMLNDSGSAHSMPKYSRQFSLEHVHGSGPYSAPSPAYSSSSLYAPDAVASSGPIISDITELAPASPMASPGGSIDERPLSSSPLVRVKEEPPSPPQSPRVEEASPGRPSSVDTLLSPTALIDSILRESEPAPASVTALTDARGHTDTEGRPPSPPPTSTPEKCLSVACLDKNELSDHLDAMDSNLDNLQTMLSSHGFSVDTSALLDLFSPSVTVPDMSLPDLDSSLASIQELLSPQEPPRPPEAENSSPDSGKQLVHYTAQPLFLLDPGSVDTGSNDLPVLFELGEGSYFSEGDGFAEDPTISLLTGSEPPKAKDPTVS
Sequence of Bile acid receptor (Homo sapiens) (Q96RI1 whole entry, looked up): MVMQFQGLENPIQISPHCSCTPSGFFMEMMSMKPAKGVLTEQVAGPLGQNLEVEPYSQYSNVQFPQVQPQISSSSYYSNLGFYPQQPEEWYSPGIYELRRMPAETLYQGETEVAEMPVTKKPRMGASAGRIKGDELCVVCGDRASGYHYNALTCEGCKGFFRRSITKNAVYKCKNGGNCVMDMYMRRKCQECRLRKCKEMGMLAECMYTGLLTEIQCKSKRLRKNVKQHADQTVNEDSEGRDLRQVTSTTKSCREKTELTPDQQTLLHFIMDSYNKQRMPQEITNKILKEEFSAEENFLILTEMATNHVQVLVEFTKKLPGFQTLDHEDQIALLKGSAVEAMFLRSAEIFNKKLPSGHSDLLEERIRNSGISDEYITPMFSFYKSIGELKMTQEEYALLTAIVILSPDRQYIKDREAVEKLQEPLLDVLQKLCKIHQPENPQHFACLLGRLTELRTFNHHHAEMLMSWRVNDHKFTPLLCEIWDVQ

Consider `COc1ccc(C(=O)Nc2nc3ccccc3c(NCc3ccccc3)c2C#N)cc1`, for which the outcome in [1], in experiment [2], in experiment [3], in [4], in [6] and in [7] was inactive. Moreover, the outcome in experiment [8], in experiment [9], in experiment [10], in [11], in experiment [12] and in experiment [13] was inactive. The compound was called inactive in [14], in experiment [16], in [17], in experiment [18] and in [19]. The results for the AC50 in [5] and in [15] were 1.46 µM (active) and 26.5 µM (active), respectively.
With `Nc1nc(Cl)nc2c1ncn2[C@H]1C[C@H](O)[C@@H](CO)O1`, in [1], the AC50 is 11.4 µM (active). The result in [2], in experiment [3], in [4], in experiment [6], in experiment [7] and in experiment [8] was inactive. Moreover, the call in [9], in [10], in [11], in experiment [20], in experiment [12] and in experiment [13] was inactive. The outcome in experiment [14], in experiment [16], in experiment [17], in experiment [18] and in [19] was inactive.
As to `Cc1ccc(-c2cc(C(F)(F)F)nn2-c2ccc(S(N)(=O)=O)cc2)cc1`, the outcome in experiment [1], in experiment [2], in [3], in [4], in experiment [5] and in [6] was inactive. In addition, the compound was called inactive in experiment [7], in [8], in [9], in experiment [12], in experiment [13] and in experiment [14]. Moreover, the result in experiment [15], in experiment [16] and in [17] was inactive. Also, the AC50 in [18] was 6.28 µM (active).
`NC(=Nc1ccccc1)Nc1ccccc1`: the outcome in experiment [1], in experiment [2], in experiment [4], in [5], in experiment [6] and in experiment [7] was inactive. In addition, the result in experiment [8], in experiment [9], in experiment [11], in experiment [13], in experiment [14] and in [15] was inactive. Also, the outcome in [16] and in experiment [17] was inactive. The AC50 was 39.2 µM (active) in [3], 5.79 µM (active) in experiment [12] and 28 µM (active) in experiment [18].
`NC=O`: the result in experiment [1], in experiment [2], in experiment [3], in experiment [4], in experiment [6] and in [7] was inactive. Also, the compound was called inactive in experiment [8], in [9], in experiment [10], in experiment [11], in [12] and in [13]. For the same compound, the compound was called inactive in [14], in [15], in [16], in [17] and in [18].
On to `C#CC(O)C(CC)CCCC` (stereo not drawn), for which the outcome in [1], in [2], in [3], in experiment [4], in experiment [6] and in [7] was inactive. Also, the compound was called inactive in [8], in experiment [10], in experiment [12], in experiment [14], in experiment [15] and in experiment [17]. The compound was called inactive in experiment [18] and in experiment [19]. Moreover, the AC50 in experiment [9] is 168 µM (active); in experiment [13] it was 157 µM (active); in [16] it was 144 µM (active).
As to `COc1ccc(OC(F)(F)F)cc1CN[C@H]1CCCN[C@H]1c1ccccc1`, the AC50 is 11 µM (active) in experiment [1] and 2.74 µM (active) in [17]. For the same compound, the call in experiment [2], in experiment [3], in [4], in experiment [5], in experiment [6] and in experiment [7] was inactive. For the same compound, the call in [8], in experiment [9], in [11], in experiment [20], in experiment [12] and in experiment [13] was inactive. For the same compound, the outcome in [14], in experiment [15], in [16], in [18] and in experiment [19] was inactive.
